Results from PubChem BioAssay AID1347426 (Functional Genomics Laboratory (NCATS/FGL), 2020).
In all, about 31,000 sequences went through this assay and about 1,400 (4.5%) were called active. Many of the other results were omitted from the sample, so actives are more common in it than they were. A number with no mark means an inactive call.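 Rule for the calls: active = median seed-adjusted z-score above 1 or below -1; inactive = the rest.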

Test: Novel Modifiers of Survival Motor Neuron (SMN) Protein: Gene Identification via Genome-wide siRNA Screen;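 note: luminescence tracks full-length SMN protein made from the SMN2 reporter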
Details: HEK293T SMN2-luciferase reporter, siRNA knockdown, 72 h; actives lie on both sides
Method in brief: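 siRNA screen, 10418 genes ×3 siRNAs; 1 pmol/well, lipid reverse transfection into HEK293T SMN2-luc reporter line. 72 h, 37 °C, 5% CO2; ONE-Glo readout. Data: neg-ctrl normalized, log10, MAD; hit = MAD >1.0 or < -1.0.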

Sequence | median seed-adjusted z-score
GGCUUAAUGUGGUGAUGUUTT against COL7A1 | 1.08 (active)
GGACCAGUCUGCCUAUGUATT against NXF5 | -0.396
GGCUUUGAAUUCAAUCUAUTT against GPR149 | -0.186
GCUUGCAGUUAAUAUCAUUTT against ODC1 | -1.64 (active)
GUACGUUGUAUGUUAAACATT against SLC12A2 | -0.4
GAGUUAUGCAAGACAGUAUTT against MYSM1 | -0.116
GAAUUCAGAUGCGAGUAAATT against RFX6 | 0.119
CAAACCUAACUAUACAUAATT against ZNF107 | 0.0761
GAACUAAACUUGUUAAUGATT against TRIM36 | -0.262
GGUUGUCAUUAACAACAGUTT against DLST | 1.16 (active)
GGUAUAAACGCGUCCAGCATT against MAFB | 0.674
GCUUCGUGCUAGAUAAAGATT against NOP14 | -0.344
ACAUGUGGGUGACGGUUUUTT against SRM | 0
AGAUAGUUCUGGAACUGGATT against HES2 | -0.186
CAAACGUAUUAGUUCAGCATT against KIF20B | 0
CGUUUCAGUCGUUUCAAAATT against POLR2D | -3.79 (active)
GCCUAGAGGAUACCCAAAATT against NPVF | 0.588
CAACCAGAAUUACUGCUAUTT against PCDH10 | -0.488
GGGUUUUUGCGCUUCAAAATT against GALNAC4S-6ST | 0.218
GAUGAUCGCUUCAACCUGATT against DDX6 | 1.12 (active)
GGAGGAUCGUUUAGACAGATT against TCF12 | -0.16
CCUCGACAGUGAAUGCAAATT against ABCF3 | 0.0759
UGAUGACACCAACCACGAATT against CNP | -0.116
CCAGGCCCAUUCUACAAUATT against PEAR1 | 0.071
GACCCUCGAUUACUAUUCATT against OMA1 | 0
CCUUUGAGAUGGAAGCCUATT against ACY3 | 0.568
GAAUAAGCCGUGUACUGAUTT against CASD1 | 0.202
GACUAUCUUUUUAGGCAAATT against BRIP1 | 0.312
GCACUGUGCUUAAGCUGGATT against PKN1 | -0.753
GCAAUGCCCUUUUCACCGATT against SERPINA5 | -1.01 (active)
